Experimental data as given in publication PMC4336329 (PLoS ONE, 2015).
Screen size: about 310,000 compounds; about 14,000 (4.5%) showed an effect of 50% or more. Effects have a minus sign here. The entries come from a sample that favours strong results as a whole.

Molecular target: human ether-à-go-go-related gene (hERG) potassium channel (human, UniProt Q12809)
Assay: primary screen, population patch clamp on CHO cells stably expressing hERG; higher = less effect of the substance
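Further: peak tail current of the secondary pulse compared with the same well before compound.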

Sequence of human ether-à-go-go-related gene (hERG) potassium channel (Q12809 whole entry, looked up): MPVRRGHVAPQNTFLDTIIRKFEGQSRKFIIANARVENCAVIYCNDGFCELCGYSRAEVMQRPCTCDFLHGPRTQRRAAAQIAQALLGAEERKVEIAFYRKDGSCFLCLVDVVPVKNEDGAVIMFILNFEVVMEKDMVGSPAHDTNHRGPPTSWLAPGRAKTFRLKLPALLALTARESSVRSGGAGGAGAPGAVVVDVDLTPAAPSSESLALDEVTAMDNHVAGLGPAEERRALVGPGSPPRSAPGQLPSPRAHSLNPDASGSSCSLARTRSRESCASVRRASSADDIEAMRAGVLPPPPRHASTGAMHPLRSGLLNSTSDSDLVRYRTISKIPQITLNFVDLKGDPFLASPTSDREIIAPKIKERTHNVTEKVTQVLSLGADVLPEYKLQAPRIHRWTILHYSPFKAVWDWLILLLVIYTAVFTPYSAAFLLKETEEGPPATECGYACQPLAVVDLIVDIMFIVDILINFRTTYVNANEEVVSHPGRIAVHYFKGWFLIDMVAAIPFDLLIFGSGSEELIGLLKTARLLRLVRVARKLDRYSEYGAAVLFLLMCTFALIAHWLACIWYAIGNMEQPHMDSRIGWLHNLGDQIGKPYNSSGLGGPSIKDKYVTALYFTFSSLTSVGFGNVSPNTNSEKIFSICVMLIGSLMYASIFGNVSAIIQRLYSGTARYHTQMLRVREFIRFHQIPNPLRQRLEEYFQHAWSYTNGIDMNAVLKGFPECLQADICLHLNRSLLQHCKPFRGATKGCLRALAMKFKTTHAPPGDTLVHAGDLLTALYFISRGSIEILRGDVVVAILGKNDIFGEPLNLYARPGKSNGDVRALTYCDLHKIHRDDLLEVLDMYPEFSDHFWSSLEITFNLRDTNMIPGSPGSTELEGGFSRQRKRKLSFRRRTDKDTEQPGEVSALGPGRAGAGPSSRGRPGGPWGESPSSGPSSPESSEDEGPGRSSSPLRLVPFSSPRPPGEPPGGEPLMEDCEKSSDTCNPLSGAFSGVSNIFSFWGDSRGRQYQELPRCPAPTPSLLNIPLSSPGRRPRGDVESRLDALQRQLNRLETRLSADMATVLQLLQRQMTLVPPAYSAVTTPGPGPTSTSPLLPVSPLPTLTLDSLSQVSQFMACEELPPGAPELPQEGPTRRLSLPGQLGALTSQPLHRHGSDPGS

Row | SMILES | hERG current change (%, negative = inhibition) at 10uM [%]
1 | Cc1cccc(N2CCN(CC(O)COCc3cccs3)CC2)c1C (stereo not drawn) | -70.8
2 | CN(CC(=O)Nc1cccc(F)c1)C(=O)c1ccc(N2CCCC2)c([N+](=O)[O-])c1 | -46.7
3 | COc1ccc(C)cc1NC(=O)CCCN1C(=O)C(c2ccccc2)Oc2cccnc21 (stereo not drawn) | 2.21
4 | CC(=O)Nc1ccc(C(=O)COC(=O)CCc2ccccc2)c(F)c1 | -2.03
5 | O=C(CCc1nc(-c2ccccc2F)no1)NCCN1CCOCC1 | 6.22
6 | O=C(O)c1ccc(CSc2nnnn2-c2ccc(F)cc2)cc1 | -9.84
7 | N#Cc1c(-c2ccccc2)c(-c2ccccc2)nn(CC(=O)NNC(=O)Nc2ccc(Cl)c(Cl)c2)c1=O | -1.35
8 | Nc1nonc1-n1nncc1-c1ccccc1 | 1.98
9 | C/C(=N\NC(=O)c1nonc1N)c1cccs1 | 4.26
10 | CCCCCC(=O)N1CCN(S(=O)(=O)c2ccc3c(c2)OCCCO3)CC1 | -18.7
11 | Cc1cnc(=O)[nH]c1SCc1ccc([N+](=O)[O-])cc1 | -70.1
12 | CNc1ccc(C2(O)C(=O)c3ccccc3C2=O)cc1 | -66.1
13 | COc1ccccc1C(=O)NC(=O)COC(=O)c1ccc(Cl)cc1[N+](=O)[O-] | 21.6
14 | O=C(COC(=O)c1cc([N+](=O)[O-])ccc1N1CCOCC1)Nc1cc(F)ccc1F | -49.8
15 | COc1ccc(CCNC(=O)CSc2nnc3ccc(-c4ccccn4)nn23)cc1OC | 2.17
16 | CCOC(=O)Nc1cccc(NC(=O)c2cc(OC)cc(OC)c2)c1 | -53.7
17 | Cc1cc2nc3n(c2cc1C)CC1CC(C(=O)NCc2cccc(C(F)(F)F)c2)N(C)C31 (stereo not drawn) | -66.7
18 | O=C(c1ccccc1)N1CCN(c2ccc([N+](=O)[O-])c(NCc3ccco3)c2)CC1 | -47.2
19 | COc1ccc(S(=O)(=O)N(CCCN2CCOCC2)Cc2cccc3ccccc23)cc1 | -48.6
20 | CCOC(=O)c1cnc2ccc(Br)cc2c1NCCO | -9.88
21 | CC1CN(CCc2ccccc2)c2nc3c(c(=O)[nH]c(=O)n3C)n2C1 (stereo not drawn) | -35.9
22 | Cc1ccc(Cn2nc(C)c(NC(=O)CCCn3nc(C)c([N+](=O)[O-])c3C)c2C)cc1 | -10.9
23 | C=C(C)CSc1nnc([C@H](CCSC)NC(=O)OC(C)(C)C)o1 | -14.3
24 | O=c1oc2ccccc2n1CCn1c2ccccc2c2nc3ccccc3nc21 | 10.7
25 | C=CCc1ccc(OCC(O)CN2CCC(Cc3ccccc3)CC2)c(OC)c1.Cl (stereo not drawn) | -77.5
26 | Cc1cccc(C)c1NC(=O)CN(C)C(=O)c1cc([N+](=O)[O-])ccc1N1CCOCC1 | 24.1

Row | SMILES | hERG current change (%, negative = inhibition) at 10uM [%]
27 | Cc1cc(C)c(C(=O)OCC(=O)NC(=O)c2ccccc2)c(C)c1 | 11.9
28 | COc1ccc(S(=O)(=O)NCC(c2cccnc2)N2CCN(C)CC2)cc1C (stereo not drawn) | -62.9
29 | CCOc1ccc(CC(=O)NCC2(N3CCCCC3)CCCCC2)cc1 | -17
30 | O=C(c1ccco1)N1CCN(C2=NS(=O)(=O)c3ccccc32)CC1 | -3.13
31 | Cc1nc2ccccc2c2c1CC(C)S2 (stereo not drawn) | -16.8
32 | CN(Cc1cccc2cnccc12)C(=O)CCc1nnc(CCc2ccccc2)o1 | -44.7
33 | COc1ccc(N2CCN(C(=O)CSc3nc4ccccc4c(=O)[nH]3)CC2)cc1 | -10.7
34 | Cc1nc(SCC(=O)N2CCOCC2)c2c(C)c(C)sc2n1 | 1.76
35 | CSCCC(NC(=O)c1ccc(Cl)cc1Cl)C(=O)OCC(N)=O (stereo not drawn) | -5.4
36 | C=CCNc1nc(N2CCOCC2)c(C#N)c2c1CN(C)CC2 | -14.1
37 | CC12CCC(=O)N1C(C(=O)OCC(=O)Nc1cccc(S(=O)(=O)N3CCCCCC3)c1)CS2 (stereo not drawn) | -86.8
38 | CCN(CC)S(=O)(=O)c1cccc(-c2nnc(SCC(=O)NC)n2N)c1 | 8.5
39 | Cc1cc(S(=O)(=O)N2CCc3ccccc3C2)ccc1F | 7.2
40 | Nc1nc(Cl)cc(Sc2ccc(F)cc2)n1 | 7.51
41 | OC(CN1CCC(Cc2ccccc2)CC1)C(F)(F)F (stereo not drawn) | 5.97
42 | CC1(C)CC(=O)C(CC2=C(N)CC(C)(C)CC2=O)=C(N)C1 | 4.6
43 | OCC1(CCc2ccccc2)CCN(Cc2cnc(N3CCCC3)s2)CC1 | -70.3
44 | NC(=O)CSC1=Nc2ccccc2C2=NC(c3ccccc3)C(=O)N12 (stereo not drawn) | 1.61
45 | CCOC(=O)N1CCC(N2C(=O)c3ccccc3C2Nc2ccc3c(c2)OCCO3)CC1 (stereo not drawn) | -7.43
46 | Cc1cccc2cc(CN(CCN(C)C)C(=S)NCc3ccco3)c(=O)[nH]c12 | -38.9
47 | COC(=O)CCC(=O)NC1CC(C)(C)Cc2c1cnn2-c1ccccc1 (stereo not drawn) | -12
48 | COc1ccc(CCNC(=O)CCn2c(=O)c3ccccc3n(CC(=O)NCC3CCCO3)c2=O)cc1OC (stereo not drawn) | 8.86
49 | O=[N+]([O-])c1ccc(S(=O)(=O)NCC(c2cccnc2)N2CCOCC2)cc1 (stereo not drawn) | -22
50 | CCN1CCN(c2cc(N3CCc4ccccc4C3)c(F)cc2[N+](=O)[O-])CC1 | -51.9
51 | Cn1c(=O)[nH]c(=O)c2c1ncn2CCCc1ccccc1 | 1.26
